Assay results reported in paper PMC4336329 (PLoS ONE, 2015).
The whole screen tested about 310,000 compounds, of which about 14,000 (4.5%) showed an effect of 50% or more. The effect is printed as a negative number. What follows is part of a selection rich in strong results, with near analogues and random picks from the rest.

target: human ether-à-go-go-related gene (hERG) potassium channel (human, UniProt Q12809); test: primary screen, population patch clamp on CHO cells stably expressing hERG; higher = less effect of the substance
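Note: peak tail current of the secondary pulse compared with the same well before compound.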

human ether-à-go-go-related gene (hERG) potassium channel, sequence (Q12809 whole entry, looked up): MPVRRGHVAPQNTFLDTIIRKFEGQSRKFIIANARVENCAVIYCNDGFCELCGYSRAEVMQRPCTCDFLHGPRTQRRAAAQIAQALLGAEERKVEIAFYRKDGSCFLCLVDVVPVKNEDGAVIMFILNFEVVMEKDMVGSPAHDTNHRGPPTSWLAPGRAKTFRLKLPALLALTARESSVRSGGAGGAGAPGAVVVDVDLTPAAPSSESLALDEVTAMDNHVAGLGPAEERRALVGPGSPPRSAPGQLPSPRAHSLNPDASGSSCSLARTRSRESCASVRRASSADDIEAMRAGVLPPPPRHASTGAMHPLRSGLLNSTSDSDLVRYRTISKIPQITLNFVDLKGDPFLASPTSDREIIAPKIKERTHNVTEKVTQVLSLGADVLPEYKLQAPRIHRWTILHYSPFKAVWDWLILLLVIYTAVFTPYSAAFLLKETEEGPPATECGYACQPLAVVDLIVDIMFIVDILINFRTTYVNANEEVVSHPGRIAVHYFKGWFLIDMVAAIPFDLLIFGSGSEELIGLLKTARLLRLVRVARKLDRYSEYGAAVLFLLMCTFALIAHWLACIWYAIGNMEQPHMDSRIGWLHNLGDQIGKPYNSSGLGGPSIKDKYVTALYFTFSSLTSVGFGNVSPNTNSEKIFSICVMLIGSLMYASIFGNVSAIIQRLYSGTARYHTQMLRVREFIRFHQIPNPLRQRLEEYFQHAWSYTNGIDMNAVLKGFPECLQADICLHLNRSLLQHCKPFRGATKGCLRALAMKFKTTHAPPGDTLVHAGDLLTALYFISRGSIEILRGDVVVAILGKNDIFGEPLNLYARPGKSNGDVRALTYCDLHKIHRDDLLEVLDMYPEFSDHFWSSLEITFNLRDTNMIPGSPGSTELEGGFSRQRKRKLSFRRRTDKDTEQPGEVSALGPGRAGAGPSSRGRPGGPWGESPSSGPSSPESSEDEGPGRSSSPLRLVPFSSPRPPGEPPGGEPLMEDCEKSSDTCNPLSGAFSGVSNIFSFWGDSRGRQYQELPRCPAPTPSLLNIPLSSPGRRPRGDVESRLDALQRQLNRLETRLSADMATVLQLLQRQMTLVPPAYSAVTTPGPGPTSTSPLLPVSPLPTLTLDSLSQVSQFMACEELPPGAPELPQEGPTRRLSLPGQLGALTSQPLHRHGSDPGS

SMILES | hERG current change (%, negative = inhibition) at 10uM [%]
CCN(CC)Cc1c(O)ccc2c([N+](=O)[O-])c(C)n(-c3ccc(OC)cc3)c12 | -24.9
CN1CCN(C(c2ccc(F)cc2)c2nnnn2Cc2cccs2)CC1.Cl (centres unmarked) | -21
NS(=O)(=O)c1ccc(CCNC(=O)c2ccccc2OCc2ccc(F)cc2)cc1 | 4.16
COc1cccc(/C=C/C(=O)Nc2ccccc2N2CCOCC2)c1 | -15.4
COc1ccc(CNC(=O)CN(Cc2ccccc2OC)C(=O)c2csnn2)cc1 | -29
CCCCN(CC)CCCNC(=O)c1cc2c(=O)[nH]c3ccccc3c2s1 | -0.682
Cc1ccc(CSc2nc3sc(C)c(C)c3c(=O)n2Cc2ccco2)cc1 | -6.19
COc1ccc2occ(C(=O)c3coc4ccc(O)c(CN(C)C)c34)c2c1.Cl | -72.1
COC(=O)c1ccc(N2CCN(C)CC2)c(NC(=O)c2sc3ccccc3c2Cl)c1 | 13.1
CCN(CC)S(=O)(=O)c1ccc(Cl)c(NC(=O)COc2ccc3c(C)cc(=O)oc3c2)c1 | 7.69
C=CCN1C(=O)C2C(C(=O)NC)C3C=CC2(O3)C1C(=O)NCc1ccc(OC)cc1 (centres unmarked) | 0.24
COc1ccc(C(=O)C2CCCN(C3Cc4ccccc4C3)C2)c(OC)c1 (centres unmarked) | -76.5
Cc1ccc(S(=O)(=O)N2CCN(C(=O)c3ccco3)CC2)cc1 | 1.15
CC(C)Oc1cccc(C(=O)C2CCCN(Cc3cccn3-c3ccccn3)C2)c1 (centres unmarked) | -78.8
CCN1CCN(S(=O)(=O)c2ccc(Cl)c(C(=O)N(C)Cc3ccc(Cl)cc3Cl)c2)CC1 | -9.34
CC(C)Sc1nc2c([nH]1)c(=N)ncn2Cc1ccccc1 | -5.52
COc1ccc(Br)cc1CNc1ccc(S(N)(=O)=O)cc1 | -14.1
O=P(C(=Nc1ccc(Cl)cc1)N1CCOCC1)(N1CCOCC1)N1CCOCC1 | -17.6
CCNC(=O)CN(c1ccc(C)cc1)S(=O)(=O)c1ccccc1 | 7.75
C/C(=N\NC(=O)c1nnn(-c2nonc2N)c1-c1cccs1)c1ccc(C)cc1 | -0.452
CCCCN(C(=O)c1ccc(S(=O)(=O)N2CCC(C)CC2)cc1)C1CCS(=O)(=O)C1 (centres unmarked) | -53.2

SMILES | hERG current change (%, negative = inhibition) at 10uM [%]
CC1CCCCN1CC(=O)Nc1ccc2c(c1)OCO2.O=C(O)C(=O)O (centres unmarked) | -20.1
Cc1ccc(C(C)C)c(OCCCN2CCc3ccccc3C2)c1.Cl | -70.1
COc1ccc(C(=O)C2CCCN(Cc3c(O)cccc3OC)C2)cc1OC (centres unmarked) | -63.1
CC1=CC(=O)C(C(C)C)=C/C1=N/OC(=O)c1cccc([N+](=O)[O-])c1 | 7.36
O=C(c1cc2ccccc2o1)N1CCN(S(=O)(=O)/C=C/c2ccccc2)CC1 | -30.8
CCN(CC)CCCn1c2c(c(SCC(=O)Nc3ccc(F)c(F)c3)nc1=O)CCC2 | -55.1
Cc1ccc(-c2cc(C(=O)Nc3c(C)n(C)n(-c4ccccc4)c3=O)no2)cc1 | -25.3
CCOC(=O)c1ccc(NC(=O)Cn2cc3c(n2)CCC(C)C3)cc1 (centres unmarked) | -4.16
Cc1cc(C)c(NC(=O)c2cn3c4c(c(N5CCN(C)CC5)c(F)cc4c2=O)OCC3C)c(C)c1 (centres unmarked) | -51.7
COc1ccccc1S(=O)(=O)Cc1ccc(C(=O)N2CCN(c3ccccn3)CC2)o1 | -17.8
O=C(CN(C(=O)c1csnn1)c1ccc(Cl)cc1)NCCc1ccccc1 | -5.16
Cc1ccc(C(=O)NC(=S)Nc2ccc(N3CCN(C(=O)c4ccco4)CC3)cc2)cc1 | 17.1
O=C(CCCn1nnc2ccccc2c1=O)N[C@@H](Cc1ccccc1)C(=O)O | 13
COc1ccc(C2=Nc3ccc(C)cc3C(c3ccccc3)N2CC(=O)NN)cc1 (centres unmarked) | -23.2
Cc1c(C(=O)NC(C)c2ccncc2)oc2ccccc12 (centres unmarked) | -29.7
O=C(OC(c1ccccc1)c1nccc2ccccc12)c1cc([N+](=O)[O-])cc([N+](=O)[O-])c1 (centres unmarked) | 22.9
COc1ccc(/C=C/CN2CCCC(CCC(=O)NCc3ccc(F)c(F)c3)C2)cc1 (centres unmarked) | -72.8
CCOC(=O)c1ccc(NC(=O)N2CCCCC2)cc1 | 3.33
CCC(=O)c1ccc(OCC(O)CN2CCc3ccccc3C2)cc1.Cl (centres unmarked) | -63.7
COC(=O)C1=C(c2ccc(OC(F)(F)F)cc2)C[C@@H]2CC[C@H]1N2C(=O)NCCOc1ccc(OC)cc1 | -26.3
